Source: PubChem BioAssay AID1492 (National Center for Advancing Translational Sciences (NCATS), 2009)
Results filed as inconclusive are left out. Unmarked numbers belong to inactive results. The source made the active and inactive calls. The call rests on the fitted dose curve; in most records, active means well fitted inhibition curve with a large enough effect; inconclusive means small, poorly fitted or top-dose-only effect; inactive means flat fitted curve, though single readings scatter.

target: Muscarinic acetylcholine receptor M1 (Rattus norvegicus) (UniProt P08482); assay: Counterscreen Concentration-Response Assay for Antagonists of the Neuropeptide S Receptor: Muscarinic Receptor Calcium Signal Transduction.; settings: CHO-M1 cells, carbachol-induced calcium fluorescence, FDSS; series mostly up to 20.2 µM; activity, negative = inhibition: at the top concentration
Description: NIH Chemical Genomics Center [NCGC] NIH Molecular Libraries Probe Production centers Network [MLPCN] MLPCN Grant: X01-DA026210-01 Assay Submitter (PI): Heilig, Markus Alexander NCGC Assay Overview: Neuropeptide S receptor (NPSR), previously known as GPR154, is a recently de-orphanized G protein coupled receptor. Its endogenous ligand is the 20 amino acids peptide Neuropeptide S (NPS). […] NPS and its receptor are found in various tissues. Specifically they are highly expressed in brain areas that have been implicated in modulation of arousal, stress and anxiety. Central administration of NPS in mice produces an unusual profile of activity by inducing wakefulness and arousal, while at the same time suppressing anxiety. Therefore, NPSR may represent a novel drug target for the treatment of sleep and anxiety disorders. To identify NPSR antagonists, we developed a cell-based assay with transfected NPS receptor. NPS can stimulate the production of cAMP as well as release intracellular calcium in Chinese hamster ovary cells stably expressing NPS receptor. This change in intracellular calcium can be detected using a calcium indicator dye on a calcium imaging plate reader system (FDSS). To validate the specific action of compounds on the NPS receptor, a counterscreen was developed that tests compounds' antagonism of M1 muscarinic receptor stimulation by carbachol. The protein, gene and taxonomy linked to this assay refer to Rattus norvegicus, but Chinese Hamster ovary cells were actually used.
NCGC Assay Protocol Summary: A Chinese hamster ovary (CHO) cell line stably expressing muscarinic acetylcholine M1 receptor (CHO-M1) was obtained from ATCC and maintained in F-12 Kaighn's media (Invitrogen, Carlsbad, CA, 21127) supplemented with 10 % FBS, 100 units/ml penicillin, 100 ug/ml streptomycin and 250 ug/ml geneticin at 37C, 5% CO2 in a humidified atmosphere. Before the assay, aliquots of cells were frozen and stored at -135C. The assay was performed on a FDSS-7000 kinetic plate reader in 1536-well format. The maximums of kinetic fluorescence responses were converted into text files using the instrument's software data export utility. […] AC50 values were determined from concentration-response data modeled with the standard Hill equation. CHO-M1 1536-well FDSS assay protocol: (1) Frozen CHO-M1 cells were thaw, washed once with fresh media and resuspended in F-12 Kaighn's media supplemented with 10 % FBS, 100 units/ml penicillin and 100 ug/ml streptomycin. Cells were plated at 3 ul/well (1200 cells) to black, clear-bottom, tissue-culture treated 1536-well plates, and then cultured at 37C, 5 % CO2 for 16 to 30 hours. (2) Add 3 ul of calcium dye (from High Performance PBX Calcium Assay Kit, BD Biosciences). The calcium dye was prepared according to the manufactory's instruction. (3) Incubation at 37C, 5 % CO2 for 60 min. (4) Add 23 nl/well of compound in DMSO solution. The final titration for each compound was between 0.6 nM and 46 uM. (5) Load plates to FDSS-7000. The following steps were performed on FDSS-7000. (6) Record fluorescent background (Ex 480 nm, Em 520-560 nm) for 10 s. (7) Add 2 ul of stimulation reagent (1X HBSS buffer, 0.1% BSA, 60 nM carbachol). Record antagonist response (Ex 480 nm, Em 520-560 nm) for 180 s. Keywords: MLSMR, MLPCN, NIH Roadmap, qHTS, NCGC, NPS, Neuropeptide S Antagonists

Structure (SMILES)	activity, negative = inhibition [%]	Potency
O=[N+]([O-])c1cc2c(cc1/C=N/n1c(-c3ccccc3)n[nH]c1=S)OCO2	-9.38	–
COc1ccc(NC(=O)/C(Cl)=C(/Cl)S(=O)Cc2ccc(C)cc2)cn1 (stereo not given)	–	10 µM (active)
N#Cc1cnn(-c2ncnc3sc4c(c23)CCCC4)c1N	9.92	–
O=C(/C=C/c1ccco1)NC(=S)Nc1cccc(-c2nc3ccccc3o2)c1	-7.11	–
O=C(COC(=O)c1ccccc1C(=O)c1ccc(Cl)c([N+](=O)[O-])c1)NC1CCCCCC1	–	4.47 µM (active)
O=C1Nc2ccc(S(=O)(=O)N3CCCC3C(=O)O)c3cccc1c23 (stereo not given)	0.459	–
O=C(NCCCN1CCOCC1)c1cc2c(=O)[nH]c3ccccc3c2s1	4.61	–
C=CCOc1c(Cl)cc(CNc2ccc(N(C)C)cc2)cc1OC	7.52	–
Cn1c(COc2ccccc2)nnc1SCc1cc(=O)[nH]c2ccccc12	-0.776	–
O=C(N1CCOCC1)C1(c2ccc(Cl)cc2)CCCC1	15.5	–
CC1CCN(S(=O)(=O)c2ccc(C(=O)Nc3sccc3C(N)=O)cc2)CC1	-2.17	–
CC1CCCc2sc3nc(N4CCN(CCO)CC4)n4ncnc4c3c21 (stereo not given)	17.7	–
Cc1ccc(-c2nnn(CC(=O)Nc3ccccc3-c3ccccc3)n2)c(-n2cnnn2)c1	6.88	–
Nc1ccc(-c2nc3c(Cl)cc(N)cc3[nH]2)cc1	-5.43	–
CN(CC(=O)NCc1ccc(F)cc1)S(=O)(=O)c1cccc2nsnc12	7.72	–
O=C(O)CCCCCNc1nc(=S)[nH]c2ccccc12	-7.08	–
CCC(Sc1ccc2nnc(-c3cccnc3)n2n1)C(=O)O (stereo not given)	-10.5	–
Cc1ccc2nc3ccc(N4CCCCCCC4)nn3c(=O)c2c1	3.52	–
COc1ccc(/C=C2\CCCC3C2=NN(C(=O)c2ccco2)C3c2ccc(OC)c(OC)c2)cc1OC (stereo not given)	12.2	–
O=C(O)C1CCN(c2nc(-c3ccccc3)nc3c2oc2ccccc23)CC1	-11.1	–

Structure (SMILES)	activity, negative = inhibition [%]	Potency
Cc1ccc(-c2ccc(/C=C3\C(=O)ON=C3c3ccccc3)o2)c([N+](=O)[O-])c1	–	3.98 µM (active)
COc1ccccc1-c1nnc(SC2CCc3ccccc3NC2=O)s1 (stereo not given)	-0.169	–
c1ccc(-c2ccc(-c3nc(-c4cccnc4)no3)cc2)cc1	12.7	–
C=CCn1c(SCCN2C(=O)c3ccccc3C2=O)nc2scc(-c3ccccc3)c2c1=O	11.2	–
COCCCn1c(SCc2cc(=O)[nH]c3ccccc23)nnc1-c1ccco1	-8.77	–
Cc1cc(OCC(=O)c2ccc(Br)cc2)ccc1N1C(=O)CCC1=O	-0.282	–
O=C(CSC1=NCCS1)Nc1ccnc2ccccc12	7.63	–
O=c1cc(CNCCCO)c2ccccc2[nH]1	6.24	–
CCC(C)n1c(=O)c(C(=O)Nc2ccccc2S(N)(=O)=O)c(O)c2ccccc21 (stereo not given)	-8.1	–
C=CCNC(=O)/C(C#N)=C/c1cn(-c2ccccc2)nc1-c1ccc(OC)c([N+](=O)[O-])c1	-10.9	–
COc1cccc(C(=O)/C=C/Nc2ccc(S(=O)(=O)Nc3cccc(C(C)=O)c3)cc2)c1	-19.1	–
c1ccc(N2CCN(Cc3ccnc4ccccc34)CC2)cc1	12.5	–
Brc1ccc(CSc2ncn[nH]2)cc1	-10.8	–
COc1ccc(C2c3c(ncn(CCN4CCOCC4)c3=N)Oc3ccc4ccccc4c32)cc1OC (stereo not given)	17.8	–
Cn1c(C(=O)NCCN2CCc3ccccc3C2)cc2c(=O)[nH]c3ccccc3c21	4.13	–
CCN(CC)S(=O)(=O)c1ccc2c(c1)nc(SC(C)C(N)=O)n2-c1ccc(OC)cc1 (stereo not given)	-10.2	–
Cc1ccc2oc(-c3cccc(NC(=S)NC(=O)/C=C/c4ccco4)c3)nc2c1	-15.2	–
Cc1cccc(-c2nnc(SCc3cc(=O)[nH]c4ccccc34)n2C)c1	3.42	–
O=C(Nc1nccs1)C1CCCN1S(=O)(=O)c1ccc(Cl)cc1 (stereo not given)	14.5	–
O=c1cc(-c2c(F)c(F)c(F)c(F)c2F)oc2c(F)c(F)c(F)c(F)c12	–	5.01 µM (active)
